# Laboratory results as given in PubChem BioAssay (NCATS).
# Where “and” joins values, the source holds several entries; their conditions need not be identical. Identical values can stand only once. Results filed as inconclusive are left out. Where a call stands in place of a potency, no number is given. Calls of active or inactive are those of the source. Unless noted, the call rests on the fitted dose curve; in most records, active means well fitted curve in the direction sought with a large enough effect; inconclusive means small, poorly fitted or top-dose-only effect, or another doubt; inactive means no such curve, though single readings can be large; an effect the other way counts as inactive or inconclusive.
# Experiments:
# [1] = molecular target: D(1A) dopamine receptor (Homo sapiens) (UniProt P21728); assay: HTS Assay for Allosteric Agonists of the Human D1 Dopamine Receptor: Primary Screen for Potentiators (AID 488982); further: potency means the concentration at half of the fitted maximal effect
# D(1A) dopamine receptor (Homo sapiens), sequence (P21728 whole entry, looked up): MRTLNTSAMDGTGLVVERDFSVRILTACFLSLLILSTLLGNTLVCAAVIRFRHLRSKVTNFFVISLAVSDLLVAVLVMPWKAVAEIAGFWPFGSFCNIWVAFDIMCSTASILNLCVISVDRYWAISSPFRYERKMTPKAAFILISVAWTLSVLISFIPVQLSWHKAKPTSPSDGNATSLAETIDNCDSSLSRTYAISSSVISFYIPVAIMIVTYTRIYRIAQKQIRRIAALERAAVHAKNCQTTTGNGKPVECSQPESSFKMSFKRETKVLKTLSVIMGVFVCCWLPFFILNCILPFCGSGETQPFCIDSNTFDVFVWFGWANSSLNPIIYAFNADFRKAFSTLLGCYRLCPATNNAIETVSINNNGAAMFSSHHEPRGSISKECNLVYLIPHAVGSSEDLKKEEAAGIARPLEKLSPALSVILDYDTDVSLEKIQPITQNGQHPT
# Outline: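 Calcium flux in an inducible, force-coupled HEK293 Trex D1 line (overnight at 30 C): agonist mode is the 180 s kinetic read after compound; potentiator mode is the following 180 s read after dopamine at EC20.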
# [2] = molecular target: D(1A) dopamine receptor (Homo sapiens) (UniProt P21728); assay: HTS Assay for Allosteric Agonists of the Human D1 Dopamine Receptor: Primary Screen for Antagonists (AID 488983);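 further: calcium flux response to an EC80 dopamine challenge measured with no-wash dye; nearly all actives have a fitted effect of over 65% in size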; further: potency means the concentration at half of the fitted maximal effect
# Outline: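 Calcium flux readout, no-wash dye, inducible HEK293 T-REx D1 line (force-coupled). Compound added after 10 s baseline, 180 s kinetic read; then dopamine at EC80, further 180 s read.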
# [3] = Validation screen for small molecules that induce genotoxicity in human embryonic kidney (HEK293T) cells expressing luciferase-tagged ELG1 (AID 493106); further: potency means the concentration at half of the fitted maximal effect
# Outline: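 qHTS format; 2,000 HEK293T ELG1-luc cells/well; 23 nL compound via pin tool; 16 hr, 37 °C/5% CO2; ONE-Glo, 30 min RT; luminescence read.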
# [4] = molecular target: Thyrotropin-releasing hormone receptor (Homo sapiens) (UniProt P34981); assay: qHTS for Small Molecule Agonists and Allosteric Enhancers of Human TRH Receptor: Validation Screen for Agonists (AID 493127;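 active means calcium activation more than 3 SD above the typical response in the agonist read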;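 further: intracellular calcium rise by fluo-8 fluorescence before TRH EC20 addition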); details: TRH receptor agonist cell assay; at 2 µM; stronger effect = higher value
# Thyrotropin-releasing hormone receptor (Homo sapiens), sequence (P34981 whole entry, looked up): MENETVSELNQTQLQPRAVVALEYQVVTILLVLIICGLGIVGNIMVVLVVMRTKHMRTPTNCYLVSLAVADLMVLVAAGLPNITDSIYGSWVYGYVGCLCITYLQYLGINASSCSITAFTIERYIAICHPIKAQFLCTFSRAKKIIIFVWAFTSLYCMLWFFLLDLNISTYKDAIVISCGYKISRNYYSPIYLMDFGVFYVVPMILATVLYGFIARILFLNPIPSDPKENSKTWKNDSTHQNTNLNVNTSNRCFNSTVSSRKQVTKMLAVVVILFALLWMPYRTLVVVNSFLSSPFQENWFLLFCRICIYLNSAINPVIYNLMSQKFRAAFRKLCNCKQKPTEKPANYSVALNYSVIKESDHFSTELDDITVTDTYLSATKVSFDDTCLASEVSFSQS
# Outline: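 Read-out: intracellular calcium release measured kinetically by FDSS (fluo-8, ex 480/em 530 nm), 1 reading/s after a 10-cycle baseline. TRHR cells, 2000/well, cultured 18 h at 33.5C, dye-loaded at room temp. Compound-evoked positive calcium signal flags agonists.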
# [5] = Nrf2 qHTS screen for inhibitors: Validation (AID 493153; active means well fitted inhibition curve with a large enough effect in the main read-out, with a control signal flat, not every such curve was filed as active; further: potency means the concentration at half of the fitted maximal effect); details: Potency: luciferase luminescence; viability change: measured here: cytotoxicity max response
# Outline: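 Concentration-response test in A549 ARE_Fluc reporter cells (5% FBS OPTI-MEM), compound exposure 18-24 h at 37°C, 5% CO2. Cell viability measured first by CellTiter-Fluor fluorescence; ARE-driven luciferase luminescence then measured as Nrf2 activity.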
# [6] = qHTS for Inhibitors of Cell Surface uPA Generation: Validation Assay (AID 493164);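 further: RAW 264.7 macrophage cells exposed to compound for 18 h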
# Outline: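 Compounds are titrated over seven points (2.45 nM–38.3 uM final) onto pre-plated RAW 264.7 cells and incubated for 18 h. Retained intracellular ATP, measured with ATP-Lite, indicates blocked lethal factor entry.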
# [7] = molecular target: Galactokinase (Homo sapiens) (UniProt P51570); assay: qHTS Validation Assay for Inhibitors of Human Galactokinase (GALK) (AID 493189)
# Galactokinase (Homo sapiens), sequence (P51570 whole entry, looked up): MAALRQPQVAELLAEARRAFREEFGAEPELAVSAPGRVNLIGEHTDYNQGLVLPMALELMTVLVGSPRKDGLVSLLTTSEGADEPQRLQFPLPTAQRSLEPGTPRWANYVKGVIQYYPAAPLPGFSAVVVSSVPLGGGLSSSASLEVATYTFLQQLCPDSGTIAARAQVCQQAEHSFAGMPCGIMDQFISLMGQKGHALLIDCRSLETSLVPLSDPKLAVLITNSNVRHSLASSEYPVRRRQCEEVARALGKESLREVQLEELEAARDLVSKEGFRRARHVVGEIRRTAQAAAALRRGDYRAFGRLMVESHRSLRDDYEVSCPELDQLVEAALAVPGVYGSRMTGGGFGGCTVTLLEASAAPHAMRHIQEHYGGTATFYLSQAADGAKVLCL
# Outline: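 Luminescence from leftover ATP (Kinase-Glo Plus, 10 min) served as read-out after a 1 h room-temperature reaction of 5 nM GALK, 100 uM galactose and 35 uM ATP at pH8.0.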
# [8] = molecular target: ATPase family AAA domain-containing protein 5 (Homo sapiens) (UniProt Q96QE3); assay: Validation screen for small molecules that inhibit ELG1-dependent DNA repair in human embryonic kidney (HEK293T) cells expressing luciferase-tagged ELG1 (AID 493107); further: nearly all actives have a fitted effect of over 70% in size; further: potency means the concentration at half of the fitted maximal effect
# ATPase family AAA domain-containing protein 5 (Homo sapiens), sequence (Q96QE3 whole entry, looked up, the tested form may be a part): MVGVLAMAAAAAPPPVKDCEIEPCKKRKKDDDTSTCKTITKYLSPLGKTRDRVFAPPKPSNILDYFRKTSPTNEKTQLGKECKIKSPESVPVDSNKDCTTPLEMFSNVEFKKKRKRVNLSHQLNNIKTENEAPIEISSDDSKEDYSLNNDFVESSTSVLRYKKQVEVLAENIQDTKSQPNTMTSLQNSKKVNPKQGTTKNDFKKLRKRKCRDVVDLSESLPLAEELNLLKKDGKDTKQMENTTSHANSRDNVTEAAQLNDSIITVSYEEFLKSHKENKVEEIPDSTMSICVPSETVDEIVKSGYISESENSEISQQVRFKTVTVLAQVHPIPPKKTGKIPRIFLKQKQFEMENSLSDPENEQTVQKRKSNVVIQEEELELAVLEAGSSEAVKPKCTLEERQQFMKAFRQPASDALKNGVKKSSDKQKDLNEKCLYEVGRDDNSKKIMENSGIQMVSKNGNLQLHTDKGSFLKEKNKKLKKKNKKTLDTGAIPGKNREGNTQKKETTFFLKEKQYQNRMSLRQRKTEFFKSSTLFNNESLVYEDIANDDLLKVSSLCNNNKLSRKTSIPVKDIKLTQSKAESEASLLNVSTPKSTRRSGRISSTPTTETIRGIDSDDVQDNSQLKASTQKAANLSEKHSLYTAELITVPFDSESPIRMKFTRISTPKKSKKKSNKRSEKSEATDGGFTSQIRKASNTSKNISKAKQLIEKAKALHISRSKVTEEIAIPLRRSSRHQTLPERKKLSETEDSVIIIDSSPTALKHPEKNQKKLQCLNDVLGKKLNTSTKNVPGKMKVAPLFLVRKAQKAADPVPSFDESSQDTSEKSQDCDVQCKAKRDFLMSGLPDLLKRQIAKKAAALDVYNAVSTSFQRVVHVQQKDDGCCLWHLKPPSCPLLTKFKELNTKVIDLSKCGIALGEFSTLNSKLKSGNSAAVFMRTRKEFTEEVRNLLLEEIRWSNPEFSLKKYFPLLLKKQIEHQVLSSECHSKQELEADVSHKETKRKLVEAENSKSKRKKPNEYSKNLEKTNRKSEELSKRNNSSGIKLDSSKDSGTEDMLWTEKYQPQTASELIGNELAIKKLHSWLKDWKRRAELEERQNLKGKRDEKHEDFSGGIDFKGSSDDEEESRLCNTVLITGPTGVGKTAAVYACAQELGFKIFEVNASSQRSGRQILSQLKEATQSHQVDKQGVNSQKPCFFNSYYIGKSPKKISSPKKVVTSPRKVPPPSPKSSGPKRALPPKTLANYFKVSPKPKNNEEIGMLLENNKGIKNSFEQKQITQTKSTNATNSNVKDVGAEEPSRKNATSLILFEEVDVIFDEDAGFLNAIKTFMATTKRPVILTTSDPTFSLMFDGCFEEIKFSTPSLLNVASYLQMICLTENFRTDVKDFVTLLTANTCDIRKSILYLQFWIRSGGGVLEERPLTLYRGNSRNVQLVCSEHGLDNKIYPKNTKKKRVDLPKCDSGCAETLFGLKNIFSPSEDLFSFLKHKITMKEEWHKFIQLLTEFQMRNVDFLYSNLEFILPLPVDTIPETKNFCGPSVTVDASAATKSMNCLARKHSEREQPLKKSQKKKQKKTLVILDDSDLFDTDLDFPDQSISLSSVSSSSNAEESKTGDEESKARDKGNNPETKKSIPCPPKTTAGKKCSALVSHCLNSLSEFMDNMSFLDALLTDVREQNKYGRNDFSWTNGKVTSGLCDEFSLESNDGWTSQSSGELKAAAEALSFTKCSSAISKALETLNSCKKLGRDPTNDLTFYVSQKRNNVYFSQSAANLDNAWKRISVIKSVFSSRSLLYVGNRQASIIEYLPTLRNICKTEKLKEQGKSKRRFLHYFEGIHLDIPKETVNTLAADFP
# Outline: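 ELG1-luciferase HEK293T reporter; 5-fluorouridine + compound/DMSO, 16 hr, 37 °C, 5% CO2; ONE-Glo 30 min RT; luminescence read, qHTS format.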
Compound,Potency [1],Potency [2],Potency [3],activation [4],Potency [5],viability change [5],outcome [6],Potency [7],Potency [8]
CCCn1c(=O)c2[nH]c(-c3ccc(OCC(=O)NCCN)cc3)nc2n(CCC)c1=O,inactive,inactive,inactive,0.688% (inactive),inactive,10.5%,inactive,inactive,–
O=C(CCCCCN1CCN(c2ccccc2-c2ccccc2)CC1)NC1CCCc2ccccc21 (stereo not given),inactive,7.08 µM (active),inactive,–,–,–,inactive,–,–
O=C(O)[C@@H]1C[C@H](C(=O)O)N1,inactive,inactive,inactive,-0.25% (inactive),inactive,12.1%,inactive,inactive,–
CN1CCc2ccccc2Cc2[nH]c3ccccc3c2CC1,inactive,0.355 µM (active),inactive,0.5% (inactive),inactive,-10.2%,inactive,inactive,–
NC(=O)C(=O)O,inactive,inactive,–,1% (inactive),inactive,4.28%,inactive,inactive,inactive
NO,inactive,inactive,inactive,–,inactive,4.95%,inactive,inactive,–
CCc1c(C(=O)NCCc2ccc(N3CCCCC3)cc2)[nH]c2ccc(Cl)cc12,inactive,inactive,inactive,–,inactive,-7.76%,inactive,–,inactive
CCCCCCCCCCCCCCCC(=O)NCC(COP(=O)([O-])OCC[N+](C)(C)C)OCC (stereo not given),inactive,10 µM (active),18.3 µM (active),0.812% (inactive),inactive,10.8%,inactive,inactive,–
COc1ccc(/C=C/C(=O)Nc2ccccc2C(=O)O)cc1OC,inactive,inactive,1.64 µM (active),-5.44% (inactive),–,–,inactive,inactive,–
OC[C@H]1O[C@@H](n2cnc3c(Nc4ccccc4)ncnc32)[C@H](O)[C@@H]1O,inactive,inactive,9.2 µM (active),–,–,–,inactive,–,inactive
Fc1ccc(C(OCCCc2cnc[nH]2)c2ccc(F)cc2)cc1,inactive,inactive,–,-5.06% (inactive),inactive,0.0521%,inactive,inactive,inactive
O=C(/C=C/c1ccc(O)c(O)c1)OCCc1ccccc1,inactive,inactive,20.6 µM (active),0.812% (inactive),inactive,-1.73%,inactive,inactive,–
NC(=O)C1=CN(C2OC(COP(=O)(O)OP(=O)(O)OC[C@H]3O[C@@H](n4cnc5c(N)ncnc54)[C@H](OP(=O)(O)O)[C@@H]3O)C(O)C2O)C=CC1 (stereo not given in full),inactive,inactive,inactive,–,inactive,5.72%,inactive,–,–
Cn1ncc(S(=O)(=O)Cc2ccccc2)c(Br)c1=O,inactive,inactive,–,–,–,–,–,–,inactive
O=C(/C=C/c1ccc(O)cc1)c1ccc(O)cc1O,inactive,inactive,8.2 µM (active),-5.19% (inactive),inactive,-0.936%,inactive,inactive,–
CN(C)CCCO[C@@H]1[C@H]2OC(C)(C)O[C@H]2O[C@@H]1[C@H](O)CO,inactive,inactive,inactive,–,inactive,3.16%,inactive,–,inactive
O=[N+]([O-])c1ccc(CSc2ncnc3c2ncn3[C@@H]2O[C@H](CO)[C@@H](O)[C@H]2O)cc1,inactive,inactive,inactive,–,–,–,inactive,–,0.0206 µM (active)
CCN1/C(=C/C(C)=O)Sc2ccc(OC)cc21,inactive,inactive,inactive,-4.31% (inactive),inactive,-5.53%,inactive,inactive,–
O=C(c1cc(O)c(O)c([N+](=O)[O-])c1)c1ccccc1F,inactive,inactive,inactive,-0.125% (inactive),–,–,inactive,inactive,–
COc1cccc(C(=O)NCCN2CCN(c3ccc(Cl)cc3)CC2)c1,inactive,inactive,inactive,0.562% (inactive),inactive,-10%,inactive,inactive,–

Compound,Potency [1],Potency [2],Potency [3],activation [4],Potency [5],viability change [5],outcome [6],Potency [7],Potency [8]
O=C(Nc1ccccc1)c1cc([N+](=O)[O-])ccc1Cl,inactive,inactive,inactive,0.375% (inactive),inactive,-4.87%,inactive,inactive,–
CN(C)c1nc2c(Br)c(Br)c(Br)c(Br)c2[nH]1,inactive,inactive,–,5.88% (inactive),16.4 µM (active),-13.2%,inactive,inactive,1.46 µM (active)
CC(C)NCC(O)COc1cccc2ccccc12 (stereo not given),inactive,inactive,–,2.25% (inactive),inactive,6.42%,–,–,inactive
CCCCCCCCCCCCCCCC(=O)OC(CC(=O)O)C[N+](C)(C)C (stereo not given),inactive,5.62 µM (active),–,1.06% (inactive),inactive,-1.76%,inactive,inactive,inactive
N#C/C(=C\c1c[nH]c2ccccc12)C(=O)c1ccc(O)c(O)c1,inactive,inactive,inactive,0.438% (inactive),inactive,-8.11%,inactive,inactive,–
Cc1cc2c(cc1Cl)N(C(=O)Nc1ccc(Oc3cccnc3C)nc1)CC2,inactive,14.1 µM (active),inactive,–,7.31 µM (active),-19.7%,–,–,–
COc1ccccc1N1CCN(CCN(C(=O)c2ccc(I)cc2)c2ccccn2)CC1,inactive,5.62 µM (active),inactive,–,14.6 µM (active),-4.45%,inactive,–,–
Nc1ncnc2c1c(I)cn2[C@@H]1C[C@H](N)[C@@H](O)[C@H]1O,inactive,inactive,inactive,–,–,–,inactive,–,5.17 µM (active)
CN(C)c1nc(N)c(C(=O)N=C(N)N)nc1Cl,inactive,inactive,inactive,0.625% (inactive),inactive,1.27%,inactive,inactive,–
CC[C@@H](C)[C@H]1O[C@]2(CC[C@H]1C)C[C@@H]1C[C@@H](CC=C(C)[C@@H](O[C@H]3C[C@H](OC)[C@@H](O[C@H]4C[C@H](OC)[C@@H](O)[C@H](C)O4)[C@H](C)O3)[C@@H](C)C=CC=C3CO[C@@H]4[C@H](O)C(C)=C[C@@H](C(=O)O1)[C@]34O)O2,2.06 µM (active),inactive,inactive,–,–,–,inactive,–,–
CCCCCCCCCCCCCCCCCCNC(=O)OCC(COP(=O)([O-])OCC[n+]1ccsc1)OC (stereo not given),inactive,inactive,–,0.875% (inactive),inactive,1.65%,inactive,inactive,inactive
Cc1ccc(O)c(N=Nc2ccccc2)n1,inactive,inactive,2.59 µM (active),0.875% (inactive),inactive,0.002%,inactive,–,–
C[N+]1(C)C2CC(OC(=O)[C@H](CO)c3ccccc3)CC1C1OC12 (stereo not given in full),inactive,inactive,–,–,inactive,3.14% and -2.67%,inactive,–,inactive
COc1ccc2c(c1)CCC1C2CC[C@@]2(C)C1CC[C@@H]2NCCCCCCN1C(=O)CCC1=O (stereo not given in full),inactive,–,–,–,inactive,2.91%,inactive,–,25.9 µM (active)
COc1cc(OC)c(/C=C2/C(=O)Nc3ccccc32)c(OC)c1,inactive,inactive,–,1.38% (inactive),–,–,inactive,inactive,–
Clc1ccc(N2CCN(Cc3c[nH]c4ncccc34)CC2)cc1,inactive,–,inactive,2.19% (inactive),inactive,-2.66%,inactive,inactive,inactive
O=S(=O)(c1cccc2c(I)cccc12)N1CCCNCC1,inactive,–,inactive,2.06% (inactive),inactive,12.3%,inactive,inactive,–
NCCCS(=O)(=O)O,inactive,inactive,–,0.5% (inactive),inactive,-7.16%,inactive,inactive,inactive
O=C1O/C(=C/Br)CCC1c1cccc2ccccc12 (stereo not given),inactive,inactive,–,-3.56% (inactive),–,–,inactive,inactive,18.3 µM (active)
CNC(=O)[C@H]1O[C@@H](n2cnc3c(NCc4ccc(N)cc4)ncnc32)[C@H](O)[C@@H]1O,inactive,inactive,–,–,inactive,-2.65%,inactive,–,inactive

Compound,Potency [1],Potency [2],Potency [3],activation [4],Potency [5],viability change [5],outcome [6],Potency [7],Potency [8]
CN(C)c1ccc(/C=C2\C(=O)Nc3ccccc32)cc1,inactive,inactive,–,-8.75% (inactive),–,–,inactive,inactive,–
Nc1nc(Cl)nc2c1ncn2[C@@H]1O[C@H](COP(=O)(O)OP(=O)(O)OP(=O)(O)O)[C@@H](O)[C@H]1O,inactive,–,–,–,inactive,3.12%,inactive,–,inactive
CCN(CC)c1ncnc2c1ncn2[C@@H]1O[C@H](COP(=O)(O)OP(=O)(O)C(Br)(Br)P(=O)(O)O)[C@@H](O)[C@H]1O,inactive,inactive,–,–,inactive,-6.83%,inactive,–,inactive
NCC1OC(O[C@H]2[C@H](O)[C@@H](OC3C(O)C(N)CC(N)C3OC3OC(CO)C(O)C(O)C3N)O[C@@H]2CO)C(N)C(O)C1O (stereo not given in full),inactive,inactive,–,–,inactive,1.58%,inactive,–,inactive
Cc1nc2sccn2c(=O)c1CCN1CCC(=C(c2ccccc2)c2ccc(F)cc2)CC1,inactive,–,inactive,–,inactive,0.941%,inactive,–,inactive
CN1C2CCC1CC(OC(=O)C(O)c1ccccc1)C2 (stereo not given),inactive,inactive,–,1.19% (inactive),inactive,-17.3%,inactive,inactive,inactive
O=c1[nH]c2cc(Cl)c(Cl)cc2[nH]c1=O,inactive,inactive,–,0.75% (inactive),inactive,9.5%,inactive,inactive,–
CN1CCc2cc(O)c(O)cc2C(c2ccccc2)C1 (stereo not given),inactive,–,–,-0.188% (inactive),inactive,-7.53%,inactive,inactive,inactive
CCCCCCCCCCCCCCCCCC(=O)OC(CC(=O)O)C[N+](C)(C)C (stereo not given),inactive,–,inactive,-0.5% (inactive),–,–,inactive,inactive,inactive
CNC(=O)[C@H]1O[C@@H](n2cnc3c(NCc4cccc(I)c4)ncnc32)[C@H](O)[C@@H]1O,inactive,inactive,–,–,–,–,inactive,–,–
O=C1/C(=C/c2ccsc2)CC/C1=C\c1cccs1,inactive,inactive,–,–,inactive,-8.76%,inactive,–,inactive
COc1cc(SC)ccc1C(=O)N1CCC(Cc2ccccc2)CC1,inactive,inactive,–,–,inactive,1.59%,inactive,–,inactive
NS(=O)(=O)C#Cc1ccccc1,inactive,inactive,–,–,–,–,inactive,–,–
c1cnc2c(c1)ccc1cccnc12,inactive,inactive,–,–,–,–,inactive,inactive,6.51 µM (active)
Cc1ccc(S(=O)(=O)/C=C/C#N)cc1,inactive,12.6 µM (active),–,–,–,–,inactive,–,20.6 µM (active)
O=C(O)c1cc([N+](=O)[O-])ccc1NCCCc1ccccc1,inactive,inactive,–,0% (inactive),–,–,inactive,inactive,inactive
OC[C@H]1O[C@@H](n2cnc3c(NC4CCCCC4)ncnc32)[C@H](O)[C@@H]1O,inactive,inactive,–,0.562% (inactive),inactive,2.64%,inactive,inactive,–
OC[C@H]1O[C@@H](n2cnc3c(NC4CCCC4)ncnc32)[C@H](O)[C@@H]1O,inactive,inactive,–,–,inactive,-2.89%,inactive,–,inactive
